Results on 8 molecules are retold here after PubChem BioAssay (NCI).

The panel holds about 83,000 compounds, 20% with a hit somewhere; the sample as a whole holds those more often.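 Each cell line was grown in a 96-well plate and treated with one concentration of compound for 48 hours. Values below 10 were considered active.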 A number with no mark means an inactive call. Calls of active or inactive are those of the source.

Common to all, as to test: NCI-60 one-dose screen, 48 h (100 = growth as untreated, 0 = no growth, -100 = all killed)
Holding throughout (conditions): 10 µM unless noted

Assay [1] deals with HCT-15 colon.
Assay [2] relates to HT29 colon.
Assay [3] relates to SNB-19 CNS.
The test system of assay [4] is U251 CNS.
For assay [5], the system named is PC-3 prostate.
In assay [6] the test system is SK-MEL-5 melanoma.
In assay [7] the test system is UACC-62 melanoma.
Assay [8] deals with LOX IMVI melanoma.
For assay [9], the system named is SK-MEL-28 melanoma.
Assay [10] concerns SK-MEL-2 melanoma.
The test system of assay [11] is EKVX NSCLC.
Assay [12] has as its system SN12C renal.
The test system of assay [13] is UO-31 renal.
The test system of assay [14] is TK-10 renal.
Assay [15] concerns ACHN renal.
Assay [16] concerns A498 renal.
For assay [17], the system named is MOLT-4 leukemia.
Assay [18] relates to SR leukemia.
For assay [19], the system named is CCRF-CEM leukemia.

Consider `N#CC1C(c2ccc(Cl)cc2)=Nc2c(c(-c3ccccc3)nn2-c2ccccc2)C12C(=O)Nc1ccc(Cl)cc12` (configuration not stated), for which the growth in [1] was 20.5%; in [2] it was 22.5%; in [3], 24.1%; in [4] it was 18.6%; in [5] it was 11.8%; in assay [6], 46.5%. Moreover, the growth is 48.2% in assay [7]; 43.9% in assay [8]; 52% in assay [9]; 71.3% in [10]; 40.1% in assay [11]; 60.2% in assay [12]. Also, the growth was 22.6% in [13]; 47.8% in assay [14]; 36.6% in assay [15]; 60.3% in assay [16]; 15.3% in assay [17]; 36.5% in [18].

As for `CC1=C/C(=N\N=C2/C=C(C)CC(C)(C)C2)CC(C)(C)C1`, the growth in [1] is 106%; in assay [2], 91.8%; in assay [3], 102%; in assay [4] it was 96%; in assay [5] it was 94.8%; in [6], 99%. For the same molecule, the growth in [7] is 93.8%; in [8], 100%; in [9] it was 116%; in assay [10], 107%; in assay [11] it was 108%; in [12], 108%. Further, the growth in assay [13] was 83.7%; in assay [14], 95.2%; in assay [15], 110%; in [16] it was 94.4%; in assay [19], 97.9%; in assay [17] it was 96.3%. In addition, in [18], the growth was 97.3%.

Regarding `C#CCOC(=O)[C@]1(C)CCC[C@]2(C)[C@H]3C[C@H]4C(C(C)C)=C[C@]3(CC[C@H]21)[C@@H]1C(=O)CCC(=O)[C@@H]14`, the growth in assay [1] is 92.6%; in assay [2] it was 71.1%; in assay [3] it was 86%; in assay [4], 87.6%; in assay [5], 49.7%; in assay [6], 85.5%. In addition, the growth is 63.1% in [7]; 78.8% in assay [8]; 95.3% in [9]; 88.2% in assay [10]; 76.1% in [11]; 86.8% in assay [12]. Also, the growth in [13] is 74.7%; in assay [14], 90.7%; in assay [15], 93.5%; in assay [16] it was 66.5%; in assay [17], 73.5%; in [18], 64.9%.

On to `CN1CCN(C(=O)[C@@]2(C)CC[C@]3(C)CC[C@]4(C)C(=CC[C@@H]5[C@@]6(C)CC[C@H](OC(=O)c7cccnc7)C(C)(C)[C@@H]6CC[C@]54C)[C@@H]3C2)CC1`, for which the growth in assay [1] was -46.9% (active); in assay [2], 8.46% (active); in assay [3] it was 19.8%; in assay [4], -69.8% (active); in [5], 46.8%; in assay [6], 64.4%. Also, the growth in [7] was 82.1%; in [8] it was -26.4% (active); in assay [9], 76.7%; in assay [10], 101%; in [11], 76.3%; in assay [12], 80.4%. Besides, the growth was 74.1% in assay [13]; 116% in assay [14]; 77.7% in assay [15]; 92.1% in assay [16]; 1.45% (active) in assay [19]; 31.9% in assay [17]. Moreover, in [18], the growth is -26.9% (active).

On to `CCCNc1nc(C)[nH]c(=O)c1S`, for which the growth is 96.5% in assay [1]; 108% in assay [2]; 93.1% in [3]; 95% in assay [4]; 87.4% in assay [5]; 110% in [6]. In addition, the growth in assay [7] was 113%; in [8] it was 91%; in assay [9], 114%; in [10] it was 95.6%; in assay [11], 120%; in assay [12], 186%. Besides, the growth was 90.8% in [13]; 94.7% in [15]; 180% in assay [16]; 106% in [19]; 96.3% in assay [17]; 101% in [18].

In the case of `O=c1cc(/C=N\Nc2nc(-c3ccc(Cl)cc3Cl)cs2)c2cc(Cl)ccc2o1`, the growth in assay [1] is 90.7%; in [2] it was 99.3%; in assay [3] it was 106%; in [4], 101%; in assay [5], 80.1%; in assay [6], 86.3%. Further, the growth in assay [7] was 80.6%; in assay [8], 89.8%; in assay [9], 90.6%; in assay [10] it was 92.9%; in [11] it was 79.3%; in [12], 95%. Besides, the growth in assay [13] was 70.4%; in assay [14] it was 120%; in assay [15] it was 97.7%; in assay [16] it was 101%; in assay [19] it was 97.3%; in [17], 98.1%. Moreover, in assay [18], the growth was 80.7%.

Regarding `COc1cccc(C(=O)OCCn2nc3c4c(cccc42)C(=O)c2ccccc2-3)c1O`, the growth in [1] is 28%; in [2], 79.3%; in [3] it was 38.3%; in assay [4], 33.9%; in assay [5], 20.5%; in assay [6], 36.4%. Besides, the growth was 31.3% in assay [7]; 37.6% in [8]; 72.5% in assay [9]; 78.7% in assay [10]; 56.1% in [11]; 41.5% in [12]. In addition, the growth in assay [13] is 62.6%; in assay [14] it was 85.5%; in assay [15] it was 56.6%; in assay [19] it was 18.3%; in assay [17], 29.7%; in assay [18], 21.2%.

As to `O=C(/C(=C/c1ccc([N+](=O)[O-])cc1)SCc1ccc(Cl)cc1)c1ccc(F)cc1`, the growth is -16.5% (active) in assay [1]; -2.26% (active) in assay [2]; 35.6% in assay [3]; -9.2% (active) in [4]; 41.4% in assay [5]; 69.9% in assay [6]. The growth is 33.8% in [7]; -18.3% (active) in assay [8]; 95.8% in assay [9]; 81.3% in assay [10]; 59.7% in assay [11]; 45.9% in assay [12]. Moreover, the growth is 45.8% in assay [13]; 94.7% in [14]; 54% in assay [15]; 70.5% in [16]; 7.69% (active) in assay [17]; 0.569% (active) in assay [18].
